Experimental data taken from PubChem BioAssay (NCI).
This is part of a sample that, as a whole, favours compounds with a hit. Of some 83,000 tested, about 20% had one in any assay.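 96-well plates, one dose, 48 hours. Percent growth reported; active if below 10.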 The source made the active and inactive calls.

What was measured:
Experiment in all cases: NCI-60 one-dose screen, 48 h (100 = growth as untreated, 0 = no growth, -100 = all killed)
[1] = tested on: SK-MEL-2 melanoma; conditions: 10 µM unless noted
[2] = tested on: EKVX NSCLC; conditions: 10 µM unless noted
[3] = tested on: SN12C renal; conditions: 10 µM unless noted
[4] = tested on: UO-31 renal; conditions: 10 µM unless noted
[5] = tested on: TK-10 renal; conditions: 10 µM unless noted
[6] = tested on: ACHN renal; conditions: 10 µM unless noted
[7] = tested on: CAKI-1 renal; conditions: 10 µM unless noted
[8] = tested on: A498 renal; conditions: 10 µM
[9] = tested on: HL-60(TB) leukemia; conditions: 10 µM unless noted
[10] = tested on: CCRF-CEM leukemia; conditions: 10 µM unless noted
[11] = tested on: MOLT-4 leukemia; conditions: 10 µM unless noted
[12] = tested on: SR leukemia; conditions: 10 µM unless noted
[13] = tested on: RPMI-8226 leukemia; conditions: 10 µM unless noted
[14] = tested on: OVCAR-8 ovarian; conditions: 10 µM unless noted
[15] = tested on: OVCAR-5 ovarian; conditions: 10 µM unless noted
[16] = tested on: OVCAR-4 ovarian; conditions: 10 µM unless noted
[17] = tested on: SK-OV-3 ovarian; conditions: 10 µM unless noted
[18] = tested on: IGROV1 ovarian; conditions: 10 µM unless noted
[19] = tested on: OVCAR-3 ovarian; conditions: 10 µM unless noted
[20] = tested on: HS 578T breast; conditions: 10 µM unless noted

Measured: growth

COC(C(=O)[C@@H](O)[C@@H](C)O)[C@@H]1Cc2cc3cc(O[C@H]4C[C@@H](O[C@H]5C[C@@H](O)[C@H](O)C(C)O5)[C@H](O)C(C)O4)c(C)c(O)c3c(O)c2C(=O)[C@H]1O[C@H]1C[C@@H](O[C@H]2C[C@@H](O[C@H]3C[C@@H](O)[C@@H](O)C(C)O3)[C@@H](O)C(C)O2)[C@H](O)C(C)O1 (stereo not given in full)
inactive: [2] 24.4% | [5] 12.1% | [7] 12.6% | [9] 30.5% | [10] 29.4% | [11] 23.9% | [12] 14.3% | [15] 13.7% | [16] 25.2% | [17] 25.5% | [18] 18.2% | [20] 14.5%
active: [1] -61.3% | [3] 7.47% | [4] -3.24% | [6] 0.535% | [8] -39.9% | [13] 9.15% | [14] 2.92% | [19] 4.91%

CCn1c2ccccc2c2cc(C(=O)c3ccc(C)c4ccccc34)ccc21
active: [8] 7.13% | [9] 8.9% | [11] 7.66% | [12] 2.83% | [19] 7.68%
inactive: [1] 24% | [2] 32% | [3] 22.7% | [4] 30.5% | [5] 38% | [6] 23.9% | [7] 28.8% | [10] 18.2% | [13] 12.2% | [14] 22.8% | [15] 28.6% | [16] 48.5% | [17] 25.4% | [18] 21.4% | [20] 30.1%

CC(=O)c1ccc(C(=O)NCC2CCC3(CC2)OOC2(CCCCC2)OO3)cc1
inactive: [1] 76.7% | [3] 78% | [5] 86.3% | [6] 64.6% | [8] 89.2% | [9] 19.6% | [10] 31.9% | [11] 63.4% | [12] 39% | [13] 69.3% | [14] 84.6% | [15] 70% | [16] 75.4% | [17] 99.6% | [18] 12.2% | [19] 83% | [20] 102%
active: [2] -1.77% | [4] -78.4% | [7] -29.9%

C[n+]1c(/C=C/c2ccc(N(CCCl)CCCl)cc2)sc2ccccc21
inactive: [1] 74.1% | [2] 83.4% | [3] 37.4% | [4] 96.7% | [5] 96.7% | [6] 78.8% | [7] 99.4% | [8] 84.9% | [9] 18.3% | [10] 27.9% | [11] 36.8% | [12] 19.7% | [13] 27.5% | [14] 30% | [15] 103% | [16] 72.9% | [17] 55.1% | [18] 75% | [19] 25.5% | [20] 98.8%

CC[C@H](C)[C@H](NC(=O)[C@H]1CCCCN1C)C(=O)N(C)[C@H](C[C@@H](OC(C)=O)c1nc(C(=O)N[C@@H](Cc2ccccc2)C[C@H](C)C(=O)OC)cs1)C(C)C
inactive: [1] 42.8% | [2] 36.7% | [3] 37.2% | [4] 40.3% | [5] 18.1% | [6] 13.6% | [7] 32.2% | [13] 27.5% | [14] 16.4% | [15] 58.1% | [16] 51.5% | [17] 41% | [18] 25.9% | [20] 33.8%
active: [8] 7.53% | [9] -38.6% | [10] 4.02% | [11] 4.63% | [12] -7.13% | [19] -0.916%

O=C(CC1(O)C(=O)N(Cc2ccccc2)c2ccc(Br)cc21)c1ccc(C(=O)NCC2CCC3(CC2)OOC2(CCCCC2)OO3)cc1 (stereo not given)
active: [2] -65% | [3] -55.8% | [4] -73.3% | [5] -80.9% | [6] -83% | [7] -90.8% | [8] -74% | [9] -57.3% | [10] -41.6% | [11] -37.3% | [12] -40.7% | [13] -7.69% | [14] -40.9% | [16] -34.1% | [18] -36.2% | [19] -84.1%
inactive: [1] 34.1% | [15] 12.4% | [17] 83.4% | [20] 22.6%

CC[C@]12C=CCN3CC[C@@]4(c5ccc(OC)cc5N(C)[C@H]4[C@@](O)(C(=O)OC)[C@@H]1OC(=O)CCCC[P+](c1ccccc1)(c1ccccc1)c1ccccc1)[C@@H]32
active: [1] -41.6% | [3] 4.56% | [9] -63.5% | [11] 5.66% | [16] 5.22% | [17] -2.96% | [18] -36.4% | [19] -0.293% | [20] 9.79%
inactive: [2] 56.1% | [4] 81.9% | [5] 48.6% | [6] 93.1% | [7] 85.9% | [8] 52.2% | [10] 15.6% | [12] 17.9% | [13] 15.4% | [14] 18.6% | [15] 23.8%
